Hit rate of the full screen: of about 5,500 compounds, about 2,000 (36%) were called active. Inconclusive results (about 18%) are left out. Rule as the data show it: active = normalized growth mostly below about 0.91 (no sharp cut-off); inconclusive = no clear call, values can overlap the other calls; inactive = mostly above about 0.92. The list shows a part of the results.
Experiment: chemical genetic growth profiling, strain panel (AID 1159580);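 also: tested at 20 µM; growth read once vehicle control cultures reached saturation at 30 °C; 1 = growth at the plate median or of vehicle wells; lower values mean less growth of the strain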
Details: S. cerevisiae deletion strains, growth OD
[1] = locus YAR019C, strain CDC15, hits give low values
[2] = locus YBL105C, strain PKC1, hits give low values
[3] = locus YBR135W, strain CKS1, hits give low values
[4] = locus YBR136W, strain MEC1, hits give low values
[5] = locus YBR160W, strain CDC28, hits give low values
[6] = locus YDL017W, strain CDC7, hits give low values
[7] = locus YDL028C, strain MPS1, hits give low values
[8] = locus YDL101C, strain DUN1, hits give low values
[9] = locus YDL108W, strain KIN28, hits give low values
[10] = locus YDL214C, strain PRR2, hits give low values
[11] = locus YDR052C, strain DBF4, hits give low values
[12] = locus YDR054C, strain cdc34, hits give low values
[13] = locus YDR226W, strain ADK1, hits give low values
[14] = locus YDR477W, strain SNF1, hits give low values
[15] = locus YER123W, strain YCK3, hits give low values
[16] = locus YER133W, strain GLC7, hits give low values
[17] = locus YFL009W, strain cdc4, hits give low values
[18] = locus YFL029C, strain CAK1, hits give low values
[19] = locus YFR003C, strain YPI1, hits give low values
[20] = locus YFR019W, strain FAB1, hits give low values
[21] = locus YFR028C, strain CDC14, hits give low values
[22] = locus YGR040W, strain KSS1, hits give low values
[23] = locus YGR052W, strain FMP48, hits give low values
[24] = locus YGR092W, strain DBF2, hits give low values
[25] = locus YHR079C, strain IRE1, hits give low values
[26] = locus YHR082C, strain KSP1, hits give low values
[27] = locus YHR205W, strain SCH9, hits give low values
[28] = locus YIL147C, strain SLN1, hits give low values
[29] = locus YJL095W, strain BCK1, hits give low values
[30] = locus YJL157C, strain FAR1, hits give low values
[31] = locus YJR016C, strain ILV3, hits give low values
[32] = locus YJR066W, strain TOR1 (second series), hits give low values
[33] = locus YJR066W, strain TOR1, hits give low values
[34] = locus YKL048C, strain ELM1, hits give low values
[35] = locus YKL067W, strain YNK1, hits give low values
[36] = locus YKL101W, strain HSL1, hits give low values
[37] = locus YKL193C, strain SDS22, hits give low values
[38] = locus YKL203C, strain TOR2, hits give low values
[39] = locus YLR113W, strain HOG1, hits give low values
[40] = locus YLR133W, strain CKI1, hits give low values
[41] = locus YLR403W, strain SFP1, hits give low values
[42] = locus YML070W, strain DAK1, hits give low values
[43] = locus YMR001C, strain CDC5, hits give low values
[44] = locus YMR205C, strain PFK2 (second series), hits give low values
[45] = locus YMR277W, strain FCP1, hits give low values
[46] = locus YNL006W, strain LST8, hits give low values
[47] = locus YNL020C, strain ARK1, hits give low values
[48] = locus YNL161W, strain CBK1, hits give low values
[49] = locus YNL183C, strain NPR1, hits give low values
[50] = locus YNL207W, strain RIO2, hits give low values
[51] = locus YNL222W, strain SSU72, hits give low values
[52] = locus YNL307C, strain MCK1 (second series), hits give low values
[53] = locus YOL078W, strain AVO1, hits give low values
[54] = locus YOL136C, strain PFK27, hits give low values
[55] = locus YOR061W, strain CKA2, hits give low values
[56] = locus YOR119C, strain RIO1, hits give low values
[57] = locus YOR231W, strain MKK1, hits give low values
[58] = locus YOR329C, strain SCD5, hits give low values
[59] = locus YPL031C, strain PHO85, hits give low values
[60] = locus YPL153C, strain RAD53, hits give low values
[61] = locus YPL204W, strain HRR25, hits give low values
[62] = locus YPL209C, strain IPL1, hits give low values
[63] = locus YPL256C, strain CLN2, hits give low values
[64] = locus YPR025C, strain CCL1, hits give low values
[65] = locus YPR111W, strain DBF20, hits give low values
[66] = strain NNK1, hits give low values
[67] = strain TSCII, hits give low values
[68] = locus YHR030C, strain SLT2, hits give low values

Measured: normalized growth

O=C(CSC1=NNC(c2ccccn2)S1)Nc1ccccc1 (stereo not drawn)
inactive: [1] 1 | [2] 0.998 | [3] 0.994 | [4] 1 | [5] 1 | [6] 1.01 | [7] 0.998 | [8] 0.997 | [9] 1 | locus YDL132W, strain cdc53, hits give low values 0.995 | [10] 0.984 | [11] 0.994 | [12] 1 | [13] 1 | [14] 0.971 | [15] 0.951 | [16] 0.962 | [17] 1 | [18] 0.998 | [19] 1.01 | [20] 0.966 | [21] 1 | [22] 0.976 | [23] 1.08 | [24] 0.929 | [25] 1.08 | [26] 1.27 | [27] 0.97 | [28] 1 | [29] 1.08 | locus YJL128C, strain PBS2, hits give low values 0.976 | [30] 0.934 | [31] 1 | [32] 0.942 | [33] 1.27 | [34] 0.949 | [35] 0.987 | [36] 0.981 | [37] 0.997 | [38] 1.03 | [39] 1.06 | [40] 0.933 | [41] 0.92 | [42] 0.966 | [43] 1 | [44] 0.955 | [45] 1 | [46] 1.02 | [47] 0.936 | [48] 0.999 | [49] 1.01 | [50] 0.995 | [51] 1 | [52] 0.949 | [53] 0.995 | [54] 0.967 | [55] 0.96 | [56] 0.973 | [57] 1.11 | [58] 1 | [59] 0.973 | [60] 0.955 | [61] 0.923 | [62] 1 | [63] 1.03 | [64] 0.999 | locus YPR106W, strain ISR1, hits give low values 1.01 | [65] 1.01 | [66] 0.995 | [67] 0.996

C#CCSC1=NNC(c2ccccn2)S1 (stereo not drawn)
inactive: [2] 0.945 | [3] 0.928 | [4] 0.924 | [5] 0.932 | [6] 0.947 | [7] 0.917 | [9] 0.932 | [11] 0.94 | [13] 0.975 | [19] 0.957 | [28] 0.932 | [62] 0.951 | [64] 0.931 | [65] 0.928
active: [1] 0.583 | [8] 0.45 | [10] 0.163 | [12] 0.531 | [14] 0.136 | [15] 0.125 | [16] 0.162 | [17] 0.573 | [18] 0.517 | [20] 0.111 | [21] 0.763 | [22] 0.176 | [23] 0.175 | [24] 0.119 | [68] 0.135 | [25] 0.122 | [26] 0.21 | [27] 0.123 | [29] 0.129 | [30] 0.119 | [31] 0.596 | [32] 0.124 | [33] 0.172 | [34] 0.262 | [35] 0.137 | [36] 0.173 | [37] 0.618 | [38] 0.153 | [39] 0.225 | [40] 0.152 | [41] 0.045 | [42] 0.12 | [43] 0.821 | [44] 0.167 | [45] 0.481 | [46] 0.892 | [47] 0.137 | [48] 0.738 | [49] 0.171 | [50] 0.811 | [51] 0.635 | [52] 0.151 | [53] 0.527 | [54] 0.13 | [55] 0.183 | [56] 0.139 | [57] 0.149 | [58] 0.855 | [59] 0.162 | [60] 0.126 | [61] 0.141 | [63] 0.149 | [66] 0.408 | [67] 0.541

CC(=O)O[C@H]1CCC2(C)C3=C(CCC2C1(C)C)[C@]1(C)CCC(C(C)CCC=C(C)C)[C@@]1(C)CC3 (stereo partly drawn)
inactive: locus YAL021C, strain ccr4, hits give low values 1.05 | locus YAL026C, strain drs2, hits give low values 0.971 | locus YAL030W, strain snc1, hits give low values 0.996 | locus YBL061C, strain skt5, hits give low values 0.99 | locus YBR009C, strain hhf1, hits give low values 0.998 | locus YBR023C, strain chs3, hits give low values 0.984 | locus YBR171W, strain sec66, hits give low values 0.994 | locus YBR231C, strain swc5, hits give low values 0.961 | locus YBR279W, strain paf1, hits give low values 0.996 | locus YCL011C, strain gbp2, hits give low values 1.01 | locus YCL016C, strain dcc1, hits give low values 1.01 | locus YCL061C, strain MRC1, hits give low values 0.995 | locus YCL069W, strain vba3, hits give low values 0.999 | locus YCR088W, strain abp1, hits give low values 1 | locus YDL005C, strain med2, hits give low values 0.983 | locus YDL040C, strain nat1, hits give low values 0.991 | locus YDR001C, strain nth1, hits give low values 1.01 | locus YDR069C, strain doa4, hits give low values 0.966 | locus YDR137W, strain rgp1, hits give low values 0.957 | locus YDR159W, strain sac3, hits give low values 0.965 | locus YDR195W, strain ref2 0.958 | locus YDR297W, strain sur2, hits give low values 0.993 | locus YDR334W, strain swr1, hits give low values 1 | locus YDR335W, strain msn5, hits give low values 1.01 | locus YDR392W, strain spt3, hits give low values 0.979 | locus YEL003W, strain gim4, hits give low values 0.969 | locus YEL037C, strain rad23, hits give low values 0.999 | locus YEL061C, strain CIN8 (second series), hits give low values 1.01 | locus YER015W, strain faa2, hits give low values 0.996 | locus YER016W, strain bim1, hits give low values 0.995 | locus YER111C, strain swi4, hits give low values 0.986 | locus YER155C, strain BEM2 (second series), hits give low values 1.02 | locus YFR010W, strain ubp6, hits give low values 0.97 | locus YGL167C, strain pmr1, hits give low values 0.99 | locus YGL173C, strain kem1, hits give low values 0.971 | locus YGL227W, strain vid30, hits give low values 0.996 | locus YGL240W, strain doc1, hits give low values 0.988 | locus YGL253W, strain hxk2, hits give low values 0.933 | locus YHR013C, strain ard1, hits give low values 1.02 | locus YHR027C, strain rpn1, hits give low values 0.993 | [68] 0.968 | [25] 0.994 | locus YHR142W, strain chs7, hits give low values 0.994 | locus YJL092W, strain hpr5, hits give low values 0.996 | locus YJL095W, strain BCK1 (second series), hits give low values 0.999 | [29] 0.956 | locus YJL115W, strain asf1, hits give low values 0.987 | locus YJL129C, strain trk1, hits give low values 0.977 | locus YJL154C, strain vps35, hits give low values 0.999 | locus YJL164C, strain tpk1, hits give low values 1.03 | locus YJL166W, strain qcr8, hits give low values 0.98 | locus YJL187C, strain SWE1, hits give low values 0.997 | [33] 0.937 | locus YKL160W, strain elf1, hits give low values 1.03 | locus YKR026C, strain gcn3, hits give low values 0.992 | locus YKR091W, strain srl3, hits give low values 1 | locus YLL001W, strain dnm1, hits give low values 0.958 | locus YLL026W, hits give low values 1 | locus YLL041C, strain sdh2, hits give low values 1 | locus YLR027C, strain aat2, hits give low values 1 | [39] 0.957 | locus YLR221C, strain rsa3, hits give low values 0.98 | locus YLR258W, strain gsy2, hits give low values 0.999 | locus YLR262C, strain YPT6 (second series), hits give low values 0.951 | locus YLR320W, strain mms22, hits give low values 0.995 | locus YLR342W, strain FKS1, hits give low values 1 | locus YLR357W, strain rsc2, hits give low values 0.996 | locus YLR370C, strain arc18, hits give low values 0.988 | locus YLR384C, strain iki3, hits give low values 0.968 | locus YML120C, strain ndi1, hits give low values 1.01 | locus YMR058W, strain fet3, hits give low values 0.975 | locus YMR125W, strain sto1, hits give low values 1.02 | locus YMR129W, hits give low values 1 | locus YMR205C, strain PFK2, hits give low values 1.03 | locus YMR231W, strain pep5, hits give low values 0.983 | locus YNL071W, strain lat1, hits give low values 1.04 | [49] 0.896 | locus YNL209W, strain ssb2, hits give low values 1.01 | locus YNL248C, strain rpa49, hits give low values 0.97 | locus YNL322C, strain KRE1 (second series), hits give low values 0.978 | locus YNR049C, strain mso1, hits give low values 0.988 | locus YOR001W, strain rrp6, hits give low values 0.923 | locus YOR070C, strain gyp1, hits give low values 1 | locus YOR080W, strain dia2, hits give low values 0.969 | locus YOR083W, strain WHI5, hits give low values 1.02 | locus YOR106W, strain vam3, hits give low values 1.02 | [57] 0.969 | locus YOR265W, strain rbl2, hits give low values 1.01 | locus YOR270C, strain vph1, hits give low values 0.814 | locus YOR290C, strain snf2, hits give low values 1.02 | locus YPL051W, strain arl3, hits give low values 0.989 | locus YPL078C, strain atp4, hits give low values 1.04 | locus YPL106C, strain sse1, hits give low values 1.09 | locus YPL240C, strain hsp82, hits give low values 0.994 | [63] 0.979

Source: PubChem BioAssay AID1159580 (chemical genetic matrix, 2015)
